Usually inhibition stands for the change of the read-out against control, counted positive when it falls.

Molecules are shown by their SMILES.

Consider 14 molecules from ChEMBL document CHEMBL1961873, “Compounds: GSK PKIS; Assays: Nanosyn kinase panel” (2012).

Assay [1] concerns Proto-oncogene tyrosine-protein kinase receptor Ret (Homo sapiens), P07949 [Y791F]. Conditions: at 1 µM.
The target in assay [2] is Macrophage-stimulating protein receptor (Homo sapiens) (UniProt Q04912). To be noted: at 0.1 µM.
The target is the same in assay [3]. Conditions: at 1 µM.
Assay [4] concerns the target Proto-oncogene tyrosine-protein kinase ROS (Homo sapiens) (UniProt P08922). To be noted: at 0.1 µM.
Assay [5] has the same target. Conditions: at 1 µM.
Assay [6] deals with Proto-oncogene tyrosine-protein kinase Src (Homo sapiens) (UniProt P12931). To be noted: at 0.1 µM.
Assay [7] has the same target. To be noted: at 1 µM.
The target of assay [8] is Tyrosine-protein kinase Srms (Homo sapiens) (UniProt Q9H3Y6). To be noted: at 0.1 µM.
Assay [9] shares this target. To be noted: at 1 µM.
The target of assay [10] is Tyrosine-protein kinase SYK (Homo sapiens) (UniProt P43405). Conditions: at 0.1 µM.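 Note: reported percentages are mean inhibition values for SYK.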

Proto-oncogene tyrosine-protein kinase ROS (Homo sapiens), sequence (P08922 whole entry): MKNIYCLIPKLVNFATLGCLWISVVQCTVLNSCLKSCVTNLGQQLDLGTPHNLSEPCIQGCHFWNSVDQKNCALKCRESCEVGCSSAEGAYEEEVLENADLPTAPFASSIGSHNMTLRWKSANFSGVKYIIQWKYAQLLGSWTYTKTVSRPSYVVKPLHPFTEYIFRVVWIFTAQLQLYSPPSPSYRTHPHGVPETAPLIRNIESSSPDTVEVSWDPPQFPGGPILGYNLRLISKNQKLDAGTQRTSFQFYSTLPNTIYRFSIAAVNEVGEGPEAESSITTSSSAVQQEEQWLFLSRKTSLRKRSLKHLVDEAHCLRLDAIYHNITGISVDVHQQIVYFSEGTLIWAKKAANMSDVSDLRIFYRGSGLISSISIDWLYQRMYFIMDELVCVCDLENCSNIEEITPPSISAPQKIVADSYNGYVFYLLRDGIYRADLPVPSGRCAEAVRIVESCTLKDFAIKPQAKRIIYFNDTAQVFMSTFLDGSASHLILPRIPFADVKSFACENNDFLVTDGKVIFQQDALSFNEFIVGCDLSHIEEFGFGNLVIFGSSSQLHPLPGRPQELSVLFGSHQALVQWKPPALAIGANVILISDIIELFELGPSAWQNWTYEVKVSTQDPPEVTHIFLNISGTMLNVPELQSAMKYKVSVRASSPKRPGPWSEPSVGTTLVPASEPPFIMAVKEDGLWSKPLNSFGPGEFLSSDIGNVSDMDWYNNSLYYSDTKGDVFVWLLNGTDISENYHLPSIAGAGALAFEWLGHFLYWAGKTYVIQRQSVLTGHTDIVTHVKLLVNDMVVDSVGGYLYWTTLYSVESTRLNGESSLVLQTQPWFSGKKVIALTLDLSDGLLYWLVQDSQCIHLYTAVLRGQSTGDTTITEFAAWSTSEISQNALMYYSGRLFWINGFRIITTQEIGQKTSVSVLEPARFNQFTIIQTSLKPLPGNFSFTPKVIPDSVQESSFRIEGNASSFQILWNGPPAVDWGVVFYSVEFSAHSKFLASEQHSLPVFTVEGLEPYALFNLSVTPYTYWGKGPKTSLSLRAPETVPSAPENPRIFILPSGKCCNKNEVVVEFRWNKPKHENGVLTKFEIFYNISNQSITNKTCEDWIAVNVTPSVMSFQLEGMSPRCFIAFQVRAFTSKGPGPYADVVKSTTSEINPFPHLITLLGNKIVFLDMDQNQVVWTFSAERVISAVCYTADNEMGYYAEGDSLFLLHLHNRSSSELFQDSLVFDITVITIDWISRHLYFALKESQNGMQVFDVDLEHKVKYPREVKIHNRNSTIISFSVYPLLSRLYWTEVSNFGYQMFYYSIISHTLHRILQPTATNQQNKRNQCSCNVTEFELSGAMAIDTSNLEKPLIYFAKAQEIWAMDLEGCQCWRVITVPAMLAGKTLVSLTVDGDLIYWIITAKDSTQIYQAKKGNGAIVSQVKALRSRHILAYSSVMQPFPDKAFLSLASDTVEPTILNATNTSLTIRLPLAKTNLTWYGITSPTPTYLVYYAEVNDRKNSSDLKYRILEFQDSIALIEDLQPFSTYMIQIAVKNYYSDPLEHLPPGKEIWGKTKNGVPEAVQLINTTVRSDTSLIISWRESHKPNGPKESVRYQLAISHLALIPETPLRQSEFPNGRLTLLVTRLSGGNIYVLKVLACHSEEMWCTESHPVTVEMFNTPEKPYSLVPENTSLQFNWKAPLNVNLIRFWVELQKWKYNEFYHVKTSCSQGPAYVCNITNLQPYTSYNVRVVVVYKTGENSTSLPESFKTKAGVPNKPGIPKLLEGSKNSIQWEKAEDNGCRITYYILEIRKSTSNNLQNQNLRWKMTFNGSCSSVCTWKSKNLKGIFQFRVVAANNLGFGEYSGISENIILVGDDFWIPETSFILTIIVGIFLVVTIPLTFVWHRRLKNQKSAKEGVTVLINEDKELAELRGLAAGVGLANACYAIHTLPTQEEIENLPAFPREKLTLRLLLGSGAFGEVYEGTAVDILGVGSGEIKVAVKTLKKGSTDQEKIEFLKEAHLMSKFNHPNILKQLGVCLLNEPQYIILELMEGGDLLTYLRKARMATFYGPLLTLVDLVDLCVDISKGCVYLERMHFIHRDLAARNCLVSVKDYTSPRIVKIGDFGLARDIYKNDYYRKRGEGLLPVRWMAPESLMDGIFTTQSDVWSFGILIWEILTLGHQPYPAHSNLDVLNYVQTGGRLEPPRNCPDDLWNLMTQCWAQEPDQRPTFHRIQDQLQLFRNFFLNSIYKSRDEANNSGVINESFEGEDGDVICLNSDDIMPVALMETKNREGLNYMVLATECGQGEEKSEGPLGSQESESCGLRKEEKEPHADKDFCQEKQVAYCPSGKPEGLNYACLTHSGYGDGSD
Proto-oncogene tyrosine-protein kinase Src (Homo sapiens), sequence (P12931 2-536 limits assumed): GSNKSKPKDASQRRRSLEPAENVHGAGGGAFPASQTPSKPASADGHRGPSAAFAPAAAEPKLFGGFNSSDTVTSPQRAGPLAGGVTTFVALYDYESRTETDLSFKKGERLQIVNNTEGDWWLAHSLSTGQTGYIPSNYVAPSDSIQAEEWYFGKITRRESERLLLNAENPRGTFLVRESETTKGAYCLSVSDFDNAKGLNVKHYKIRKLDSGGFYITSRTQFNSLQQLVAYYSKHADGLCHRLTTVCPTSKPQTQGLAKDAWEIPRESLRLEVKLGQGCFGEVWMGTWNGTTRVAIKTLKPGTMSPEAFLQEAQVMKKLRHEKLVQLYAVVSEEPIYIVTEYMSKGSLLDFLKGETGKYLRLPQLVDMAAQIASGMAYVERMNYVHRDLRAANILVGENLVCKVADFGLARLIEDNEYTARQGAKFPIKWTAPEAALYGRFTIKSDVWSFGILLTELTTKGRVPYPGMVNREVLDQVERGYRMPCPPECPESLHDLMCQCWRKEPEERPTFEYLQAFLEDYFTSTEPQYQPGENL
Macrophage-stimulating protein receptor (Homo sapiens), sequence (Q04912 25-304 limits assumed): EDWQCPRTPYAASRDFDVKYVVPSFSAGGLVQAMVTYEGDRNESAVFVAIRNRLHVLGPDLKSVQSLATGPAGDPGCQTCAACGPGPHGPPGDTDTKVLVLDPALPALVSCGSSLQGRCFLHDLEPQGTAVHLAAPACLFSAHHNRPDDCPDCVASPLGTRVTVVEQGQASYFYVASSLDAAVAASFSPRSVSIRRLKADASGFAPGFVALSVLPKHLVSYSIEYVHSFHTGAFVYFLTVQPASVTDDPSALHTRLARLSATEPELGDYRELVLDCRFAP
Macrophage-stimulating protein receptor (Homo sapiens), sequence (Q04912 310-1400 limits assumed): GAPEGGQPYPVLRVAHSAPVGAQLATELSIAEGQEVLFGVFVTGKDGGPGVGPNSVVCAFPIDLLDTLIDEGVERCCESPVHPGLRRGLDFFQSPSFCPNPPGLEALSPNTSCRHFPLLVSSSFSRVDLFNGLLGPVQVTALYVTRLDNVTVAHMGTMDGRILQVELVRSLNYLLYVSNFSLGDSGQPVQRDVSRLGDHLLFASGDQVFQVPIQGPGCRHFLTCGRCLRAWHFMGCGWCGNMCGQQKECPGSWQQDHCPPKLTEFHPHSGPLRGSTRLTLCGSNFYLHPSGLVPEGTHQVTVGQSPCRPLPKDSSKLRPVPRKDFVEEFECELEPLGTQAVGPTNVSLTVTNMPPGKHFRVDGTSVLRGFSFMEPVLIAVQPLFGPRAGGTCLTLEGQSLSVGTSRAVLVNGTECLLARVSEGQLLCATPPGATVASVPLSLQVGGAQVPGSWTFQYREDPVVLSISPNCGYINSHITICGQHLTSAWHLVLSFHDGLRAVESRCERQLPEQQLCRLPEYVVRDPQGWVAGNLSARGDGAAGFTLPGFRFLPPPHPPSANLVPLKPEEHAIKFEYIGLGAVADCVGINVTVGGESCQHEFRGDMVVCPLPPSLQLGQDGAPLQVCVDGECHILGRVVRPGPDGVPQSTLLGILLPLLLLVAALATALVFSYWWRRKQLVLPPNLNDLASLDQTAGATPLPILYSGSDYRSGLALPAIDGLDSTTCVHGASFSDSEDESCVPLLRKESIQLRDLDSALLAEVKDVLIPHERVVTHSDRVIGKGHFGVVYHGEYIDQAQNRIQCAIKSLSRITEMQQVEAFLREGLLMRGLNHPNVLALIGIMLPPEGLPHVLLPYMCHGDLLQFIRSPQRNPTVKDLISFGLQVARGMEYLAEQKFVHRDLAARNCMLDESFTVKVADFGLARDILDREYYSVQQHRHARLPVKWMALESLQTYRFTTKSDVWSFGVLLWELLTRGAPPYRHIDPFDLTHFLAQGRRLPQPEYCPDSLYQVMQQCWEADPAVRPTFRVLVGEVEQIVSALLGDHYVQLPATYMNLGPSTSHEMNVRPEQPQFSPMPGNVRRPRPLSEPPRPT
Tyrosine-protein kinase Srms (Homo sapiens), sequence (Q9H3Y6 whole entry): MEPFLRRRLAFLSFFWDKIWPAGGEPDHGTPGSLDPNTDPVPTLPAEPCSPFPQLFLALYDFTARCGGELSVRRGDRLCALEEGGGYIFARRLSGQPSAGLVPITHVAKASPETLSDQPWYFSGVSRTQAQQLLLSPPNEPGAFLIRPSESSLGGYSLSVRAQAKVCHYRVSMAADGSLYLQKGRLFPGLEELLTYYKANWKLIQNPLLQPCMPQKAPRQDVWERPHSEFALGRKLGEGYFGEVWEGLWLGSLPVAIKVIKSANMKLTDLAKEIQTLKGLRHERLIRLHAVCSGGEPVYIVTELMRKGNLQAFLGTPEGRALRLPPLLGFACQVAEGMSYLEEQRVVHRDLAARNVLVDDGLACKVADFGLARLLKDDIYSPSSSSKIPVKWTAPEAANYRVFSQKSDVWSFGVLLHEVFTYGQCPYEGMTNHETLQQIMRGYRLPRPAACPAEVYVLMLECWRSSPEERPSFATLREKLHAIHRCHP

`COc1cccc(COc2cc(-n3cnc4ccccc43)sc2C(N)=O)c1`: the inhibition in assay [1] was 11.6%; in assay [2] it was -1.15%; in assay [3] it was 1.23%; in assay [4], 1.62%; in [5] it was 3.74%; in assay [6] it was -0.77%. For the same molecule, the inhibition in assay [7] was -2.52%; in assay [8] it was -2.46%; in [9], -1.46%; in assay [10] it was -0.33%.

Regarding `Cc1cc(-c2ccco2)cc(C)c1/C=C/c1cncc(-c2nn[nH]n2)c1`, the inhibition in assay [1] is 2.75%; in assay [2], 1.68%; in assay [3] it was -0.11%; in [4], 2.71%; in [5], 3.62%; in assay [6] it was 2.38%. The inhibition in [7] was found to be 2.91%; in assay [8], 0.76%; in assay [9], 3.61%; in [10] it was 0.05%.

For the molecule `COc1cccc(-n2ncc3c(N/N=C/c4ccncc4)ncnc32)c1`, the inhibition was found to be 65.9% in [1]; 12.4% in [2]; 60.9% in assay [3]; 10.2% in [4]; 76% in assay [5]; 49.1% in [6]. For the same molecule, the inhibition in assay [7] was 87.3%; in [8] it was 1.22%; in assay [9], 14.3%; in [10], -2.07%.

Turning to `Fc1ccc(-c2ncn(C3CCNCC3)c2-c2ccnc(Oc3ccccc3)n2)cc1`, the inhibition in [1] is 4.13%; in assay [3], -0.69%; in assay [4], 2.25%; in [5] it was 4.83%; in assay [6], 1.52%; in assay [7], 2.45%. Also, the inhibition in [8] is -0.96%; in assay [9], -0.16%; in assay [10] it was 2.45%.

For `COc1cc(C=NNc2ncnc3c2cnn3Cc2ccccc2)ccc1O`, the inhibition is 28.4% in assay [1]; -1.32% in assay [2]; 12.5% in assay [3]; 2.7% in [4]; 16.4% in [5]; 31.2% in assay [6]. Besides, the inhibition in assay [7] was 76.5%; in assay [8], -0.22%; in assay [9] it was 4.66%; in assay [10], 4.57%.

With `COc1cc2c(cc1Nc1nc(Nc3ccsc3C(N)=O)c3cc[nH]c3n1)N(C(=O)CN(C)C)CCC2`, the inhibition in assay [1] was found to be 7.35%; in [2], 2.97%; in assay [3] it was 11.5%; in [4], 82.1%; in [5] it was 82.1%; in assay [6], 8.11%. The inhibition in assay [7] was found to be 6.64%; in assay [8], 5.79%; in assay [9] it was 3.93%; in assay [10] it was 10.9%.

Regarding `NC(=O)c1sc(-n2cnc3cc(C(F)(F)F)ccc32)cc1OCc1ccccc1Br`, the inhibition in assay [1] is 7.07%; in [2], 0.35%; in [3], -1.59%; in [4] it was 4.23%; in assay [5] it was 5.52%; in [6], 3.37%. For the same molecule, the inhibition came to 2.02% in assay [7], 0.27% in assay [8], 0.76% in assay [9] and 0.79% in assay [10].

As for `CCn1c(-c2nonc2N)nc2c(C#CCN)ncc(OCCCN)c21`, the inhibition in assay [1] was 15.8%; in [2] it was -2.05%; in [3], -3.31%; in [4], 3.3%; in assay [5], 4.46%; in assay [6], -2.04%. Moreover, the inhibition is -4.29% in assay [7], 1.1% in [8], 1.96% in assay [9] and 8.99% in assay [10].

Regarding `CCn1c(-c2nonc2N)nc2c(C#CC(C)(C)O)ncc(OCC3CCNCC3)c21`, the inhibition is 33.5% in [1]; 0.01% in assay [2]; 7.68% in assay [3]; 3.89% in assay [4]; 5.45% in assay [5]; -0.03% in assay [6]. In addition, the inhibition in assay [7] amounted to 8.65%; in assay [8], 0.75%; in assay [9], 1.57%; in assay [10], 0.62%.

In the case of `NS(=O)(=O)c1ccc(-c2ccc3c(NC(=O)C4CC4)n[nH]c3c2)cc1`, the inhibition in assay [1] came to 5.85%; in [2] it was 5.07%; in assay [3] it was 8.99%; in [4] it was 1.18%; in assay [5], 2.15%; in assay [6], 1.32%. The inhibition in [7] is 4.59%; in [8], -2.44%; in assay [9] it was -0.4%; in [10] it was -0.58%.

`CCn1c(-c2nonc2N)nc2c(C#CC(C)(C)O)nc(O[C@@H](CN)c3ccccc3)cc21`: the inhibition in assay [1] amounted to 80.3%; in assay [2] it was 1.9%; in assay [3], 3.42%; in assay [4], 2.61%; in assay [5], 11.1%; in assay [6], 2.84%. Also, the inhibition in assay [7] is 20.9%; in assay [8], 4.6%; in assay [9], 0.15%; in assay [10] it was 1.9%.

Turning to `Nc1nonc1-c1nc2cnccc2n1C1CCCCC1`, the inhibition in assay [1] was 13.2%; in assay [2], 13.1%; in assay [3], -1.49%; in assay [4], 5.33%; in assay [5], 35.9%; in assay [6] it was 1.24%. For the same molecule, the inhibition in assay [7] was -1.17%; in assay [8], 1.53%; in assay [9] it was 2.59%; in [10], 3.45%.

As for `CCn1c(-c2nonc2N)nc2c(C#CC(C)(C)O)ncc(OC[C@@H]3CCCN3)c21`, the inhibition in [1] is 28.5%; in [2], 1.97%; in assay [3] it was -2.78%; in [4] it was -0.22%; in assay [5], 0.45%; in assay [6], -0.2%. Further, the inhibition in assay [7] is -2.58%; in assay [8], 1.63%; in assay [9] it was 0.87%; in assay [10] it was -0.6%.

On to `NS(=O)(=O)c1ccc(N/C=C2\C(=O)Nc3ccc4ncsc4c32)cc1`, for which the inhibition in assay [1] came out at 69%; in assay [2] it was 7.83%; in [3], 39.2%; in assay [4], 6.11%; in assay [5], 17%; in assay [6] it was 12.2%. Also, the inhibition is 42.9% in assay [7], -3.95% in assay [8], -1.72% in [9] and -2.47% in assay [10].
